{"source": "PubChem BioAssay (Tox21)", "note": "Inconclusive results are not listed. Activity calls are given as the source filed them. Calls follow the shape of the dose curve; as a rule, active = well fitted cell-killing curve with a large enough effect in the repeat runs; inconclusive = weak or mixed curves; inactive = no such curve, though single readings can be large or run the other way.", "data": [{"assay": "qHTS assay to identify small molecule antagonists of the androgen receptor (AR) signaling pathway - cell viability counter screen (AID 743033; also: nearly all actives have a fitted effect of over 45% in size)", "details": "AR-bla HEK293 viability, CellTiter-Glo luminescence, 16 h; series mostly up to 58.5 µM", "description": "National Center for Advancing Translational Sciences [NCATS]\nNIH Chemical Genomics Center [NCGC]\nU.S. Environmental Protection Agency [EPA]\nNational Institutes of Environmental Health Sciences [NIEHS]\nNational Toxicology Program [NTP]\nU.S. Food and Drug Administration [FDA]\nAndrogen receptor (AR), a nuclear hormone receptor, plays a critical role in AR-dependent prostate cancer and other androgen related diseases. Endocrine disrupting chemicals (EDCs) and their interactions with steroid hormone receptors like AR may cause disruption of normal endocrine function as well as interfere with metabolic homeostasis, reproduction, developmental and behavioral functions. To identify the compounds that inhibit AR signaling, GeneBLAzer AR-UAS-bla-GripTite cell line (Invitrogen, Carlsbad, CA, USA) containing a beta-lactamase reporter gene under control of an Upstream Activator Sequence (UAS) stably integrated into HEK293 cells was used to screen the Tox21 10K compound library. The cytotoxicity of the Tox21 compound library against the AR-bla cell line was tested in parallel by measuring the cell viability using CellTiter-Glo assay in the same wells.\nTox21 Assay Protocol Summary:\nAR-bla cells were dispensed at 2,000 cells/5 uL of assay medium per well into black wall/clear-bottom 1536-well plates using a Multidrop Combi (ThermoFisher Scientific, Waltham, MA) dispenser. After the assay plates were incubated at a 37C and 5% CO2 for 4 hr, 23 nL of compounds dissolved in DMSO, positive controls or DMSO only was transferred to the assay plate by a Pintool station (Kalypsys, San Diego, CA), followed by addition of 1 uL of agonist (R1881) in culture medium using a Bioraptr Flying Reagent Dispenser (FRD) workstation (Beckman Coulter, Indianapolis, IN, USA). The plates were incubated at a 37C and 5% CO2 for 16 h. After 1 uL of LiveBLAzerTM B/G FRET substrate was added using a Bioraptr FRD, the plates were incubated at room temperature for 2 h and fluorescence intensity was measured by an Envision plate reader (PerkinElmer, Shelton, CT). For cell viability readout that measures cytotoxicity, 4 ul/well of CellTiter-Glo reagent was added into the assay plates using a Bioraptr FRD. After 30 min incubation at room temperature, the luminescence intensity in the plates was measured using a ViewLux (PerkinElmer) plate reader.", "values": [{"smiles": "CC1OC1C1CCC2(C)OC2C1", "note": "(stereo not given)", "outcome": "inactive"}, {"smiles": "CCCCc1ccc2c(n1)[C@@H](c1ccc(OC)cc1C[C@H](C)C(=O)O)[C@H](C(=O)O)[C@H]2c1ccc2c(c1)OCO2", "outcome": "inactive"}, {"smiles": "Cc1c(N)c(=O)n(-c2ccccc2)n1C", "outcome": "inactive"}, {"smiles": "CCC(C)(CCCC(C)C)OC(C)=O", "note": "(stereo not given)", "outcome": "inactive"}, {"smiles": "NCCCC[C@H](N[C@@H](CCc1ccccc1)C(=O)O)C(=O)N1CCC[C@H]1C(=O)O", "outcome": "inactive"}, {"smiles": "CN1CC(=O)N/C1=N/C(=O)Nc1cccc(Cl)c1", "outcome": "inactive"}, {"smiles": "CCOC(=O)c1ccccc1", "outcome": "inactive"}, {"smiles": "O=S(=O)(O)c1cccc2c(S(=O)(=O)O)cccc12", "outcome": "inactive"}, {"smiles": "CC(C)c1ccc2ncccc2c1", "outcome": "inactive"}, {"smiles": "O=[N+]([O-])c1ccc(/C=N\\O)o1", "outcome": "inactive"}, {"smiles": "COC(=O)Nc1ccc(Cl)c(Cl)c1", "outcome": "inactive"}, {"smiles": "O=S(=O)(O)c1cccc2ccccc12", "outcome": "inactive"}, {"smiles": "C[N+](C)(CCOc1ccccc1)Cc1cccs1", "outcome": "inactive"}, {"smiles": "OCCCCCO", "outcome": "inactive"}, {"smiles": "CC(C)=CCC/C(C)=C/C#N", "outcome": "inactive"}, {"smiles": "C=COC(=O)C(C)(CC)CCC(C)C", "note": "(stereo not given)", "outcome": "inactive"}, {"smiles": "CC(C)(C)C(=O)Oc1ccc(S(=O)(=O)Nc2ccccc2C(=O)NCC(=O)O)cc1", "outcome": "inactive"}, {"smiles": "Nc1ccccn1", "outcome": "inactive"}, {"smiles": "CNCCO", "outcome": "inactive"}, {"smiles": "CCCCN1C=CN(C)C1", "outcome": "inactive"}, {"smiles": "CO[Si](C)(OC)c1ccccc1", "outcome": "inactive"}, {"smiles": "NC(N)=NCCN1CCCCCCC1", "outcome": "inactive"}, {"smiles": "CCCCCCCCCC[N+](C)(C)[O-]", "outcome": "inactive"}, {"smiles": "Clc1cc(Cl)cc(Cl)c1", "outcome": "inactive"}, {"smiles": "C1CCC2=NCCCN2CC1", "outcome": "inactive"}, {"smiles": "C[C@@H]1CCC[C@H](C)N1", "outcome": "inactive"}, {"smiles": "CC(C)(C#N)Nc1nc(Cl)nc(NC2CC2)n1", "outcome": "inactive"}, {"smiles": "CC(C)[C@H]1CC[C@@H](C)CC1=O", "outcome": "inactive"}, {"smiles": "CC(=O)c1ccccc1[N+](=O)[O-]", "outcome": "inactive"}, {"smiles": "CCC(C(=O)NC(=O)NC(C)=O)c1ccccc1", "note": "(stereo not given)", "outcome": "inactive"}, {"smiles": "C[N+]12CCC(CC1)C(OC(=O)C(O)(c1ccccc1)c1ccccc1)C2", "note": "(stereo not given)", "outcome": "inactive"}, {"smiles": "CC(CC=O)CC(C)(C)C", "note": "(stereo not given)", "outcome": "inactive"}, {"smiles": "Cc1ccc(-c2ncc(Cl)cc2-c2ccc(S(C)(=O)=O)cc2)cn1", "outcome": "inactive"}, {"smiles": "Cc1ncc([C@@H](CCCCCCc2ccc3c(n2)NCCC3)CC(=O)O)cn1", "outcome": "inactive"}, {"smiles": "CCOC(=O)C1=NOC(c2ccccc2)(c2ccccc2)C1", "outcome": "inactive"}, {"smiles": "CCCCOCCOC(=O)COc1cc(Cl)c(Cl)cc1Cl", "outcome": "inactive"}, {"smiles": "O=C(O)c1cn(C2CC2)c2cc(N3CCNCC3)c(F)cc2c1=O", "outcome": "inactive"}, {"smiles": "Cc1ccc(C(=O)c2ccccc2)cc1", "outcome": "inactive"}, {"smiles": "c1coc(CNc2ncnc3nc[nH]c23)c1", "outcome": "inactive"}, {"smiles": "CCOC(=O)CCC(=O)OCC", "outcome": "inactive"}]}]}
